# CHRM1 antagonist: human M1 muscarinic receptor antagonists, primary screen, CHO-K1 cells, Fluo-8 calcium fluorescence, 1536-well; Muscarinic acetylcholine receptor M1 (Homo sapiens), P11229; CHO-K1 hM1, ACh EC80 antagonist; inhibition, % at 3 µM; 360,000 tested, 1.3% active; AID 588852, 2011;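 active means percent inhibition above its own plate's cutoff, namely the mean of that plate's compound wells plus 3 SD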;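 further: peak over basal fluorescence ratio during 140 s after agonist addition; 0% = ACh EC80 plus DMSO and 100% = DMSO alone without agonist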
# Target sequence (P11229 whole entry, looked up): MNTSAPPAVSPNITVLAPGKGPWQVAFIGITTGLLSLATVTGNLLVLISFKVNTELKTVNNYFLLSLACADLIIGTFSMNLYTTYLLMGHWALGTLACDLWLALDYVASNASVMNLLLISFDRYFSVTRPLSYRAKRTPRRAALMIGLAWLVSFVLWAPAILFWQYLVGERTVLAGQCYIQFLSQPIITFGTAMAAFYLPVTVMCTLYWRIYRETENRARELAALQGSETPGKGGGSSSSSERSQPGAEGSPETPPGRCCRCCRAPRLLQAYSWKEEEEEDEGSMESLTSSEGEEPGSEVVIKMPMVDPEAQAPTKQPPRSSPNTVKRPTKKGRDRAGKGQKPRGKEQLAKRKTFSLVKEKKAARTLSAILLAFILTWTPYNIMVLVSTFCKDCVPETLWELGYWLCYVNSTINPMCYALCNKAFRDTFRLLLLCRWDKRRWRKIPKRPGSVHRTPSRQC
# CHO-K1 Ca antag: nonselective inhibitor or artifact in parental CHO-K1 cells | inhibition, % at 3 µM | 360,000 tested, 0.6% active | ATP-induced calcium, Fluo-8 fluorescence;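 active means inhibition above a per-plate cutoff, the plate's mean sample inhibition plus 3 SD, cut at about 24% in these data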;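 further: 0% = DMSO plus EC80 ATP and 100% = DMSO alone without ATP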
# CHRM1 agonist: human M1 muscarinic receptor agonists, primary screen, Fluo-8 calcium fluorescence, CHO-K1 cells, HTS; CHO-K1 hM1, agonist mode; 0% DMSO, 100% acetylcholine EC100; AID 588814, 2011; 360,000 tested, 0.33% active; Muscarinic acetylcholine receptor M1 (Homo sapiens), P11229; activation, % at 3 µM;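 active means activation above the run's mean compound activation plus 3 SD, cut at about 16% in these data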;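 further: peak over basal fluorescence ratio within a 140 s kinetic read after compound addition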
# CHO-K1 Ca ag: counter-screen for M1 agonists: effect in parental CHO-K1 cells; Fluo-8 calcium fluorescence; scaled to maximal ATP response, vehicle zero; activation, % at 3 µM; 360,000 tested, 0.48% active; in the data active means activation above about 15%;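 further: untransfected CHO-K1 host cells lacking M1 receptor as counterscreen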
# CHO-K1 Ca PAM: nonselective calcium activators in parental CHO-K1 cells, primary screen, counter-screen for M1 PAM project, cell-based, Fluo-8 calcium fluorescence, full deck, 1536-well. 360,000 tested, 0.02% active. ATP EC20; 0% at ATP EC20, 100% at ATP max. activation, % at 3 µM;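 active means activation above the run cutoff, the mean activation of all test compounds plus 3 SD, cut at about 40% in these data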;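 further: peak over basal fluorescence ratio in a 140 s read after ATP addition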
# M1 PAM: human M1 muscarinic receptor positive allosteric modulators, primary screen, CHO-K1 cells, Fluo-8 calcium fluorescence, 1536-well; AID 588819, 2011; 360,000 tested, 0.088% active; CHO-K1 hM1, ACh EC20; 0% = ACh EC20, 100% = maximal ACh; activation, % at 3 µM; Muscarinic acetylcholine receptor M1 (Homo sapiens), P11229; in the data active means activation above about 19%, passing the limit was not always enough
# The depositor's hits bear a star. Only some compounds are listed: those with a hit (about 2.3% of all), similar ones and a draw of the others.
SMILES,CHRM1 antagonist,CHO-K1 Ca antag,CHRM1 agonist,CHO-K1 Ca ag,CHO-K1 Ca PAM,M1 PAM
CCOc1ccc(NS(=O)(=O)c2ccc(NC(=O)[C@@H]3CCCC[C@@H]3C(=O)O)cc2)cc1,0,-1,-5,-1,-7,-4
Nc1nonc1-n1nnc(C(=O)N/N=C/c2cccnc2)c1CSc1ccc(Cl)cc1,29,-4,3,16*,14,-16
CCn1c(CN2CCOCC2)nnc1SCC(=O)Nc1cccc(C)c1,-5,-1,-6,1,0,7
COCc1ccc(C(=O)N(C)CC2CCCN(CCc3ccccc3F)C2)o1 (stereo not drawn),48*,-14,-5,0,8,-20
CCOC(=O)CC1CCCCN1C(=O)c1cc(COc2cccc3cnccc23)on1 (stereo not drawn),72*,45*,6,20*,-29,-20
COC(=O)CCC(C)C1CCC2C3CCC4CC(O)CCC4(C)C3=CC(=O)C12C (stereo not drawn),-6,-11,-5,0,12,-6
CCOc1ccc(NC(=O)CCN2CCN(S(=O)(=O)c3cc(Cl)ccc3OC)CC2)cc1,-10,-20,2,4,41*,-3
Nc1nc(CN2CCCCCC2)nc(Nc2ccccc2)n1,-10,-12,-4,0,4,7
CC1CCCC(C)N1C(=O)COc1ccc(C(=O)Nc2ccccc2N2CCOCC2)cc1 (stereo not drawn),34*,-6,-2,0,4,6
Cc1ccc(S(=O)(=O)N(C)C[C@@H]2OCc3cn(nn3)CCCC(=O)N([C@@H](C)CO)C[C@H]2C)cc1,-28,-6,0,0,5,25*
COc1ccc(Cc2nnc(SCC(=O)Nc3ccccc3C)n(N)c2=O)cc1,-6,-21,-1,1,11,2
C[C@@H]1CN([C@H](C)CO)C(=O)CCCn2nncc2CO[C@H]1CN(C)Cc1cccc(C(=O)O)c1,-7,-2,-3,0,1,0
O=C(Nc1ccc(OC(F)(F)F)cc1)Nc1cccnc1,-3,0,1,4,-2,3
CN(C)c1ccc(P(=O)(OC2CCCCC2)C(O)c2ccncc2)cc1 (stereo not drawn),-7,-11,-5,1,22,6
COc1ccc(CCNC(=O)c2cccn2C)cc1,15,1,0,1,-11,-5
COc1ccc(NCc2ccc(OC)c(Cn3ccnc3)c2)c(OC)c1,34*,-3,-9,5,-3,-22
CC(C)(C)C1CCC(C(=O)OCC(=O)Nc2ccc3[nH]c(=O)[nH]c3c2)CC1 (stereo not drawn),1,10,12,0,-10,4
CN1CCC(=C2c3ccccc3C(O)c3ccccc32)CC1 (stereo not drawn),100*,-10,-11,0,9,-35
CCCCN(C(C)=O)c1ccc2c(c1)C1CC2CCN1C(=O)OCc1ccccc1 (stereo not drawn),34*,12,-7,2,-6,-14
COc1ccccc1C(=O)Nc1ccnn1C1CCN(CCCC2CCCC2)CC1,12,-8,-5,1,0,-11
O=c1c(Cl)c(Cl)cnn1Cc1nnc(-c2ccccc2Br)o1,94*,95*,86*,71*,-7,-35
COc1ccc(F)cc1C(=O)C1CCCN(Cc2c(C)n(C)n(-c3ccccc3)c2=O)C1 (stereo not drawn),36*,7,-14,2,22,-32
CCN1CCN(c2nc3c(c(=O)[nH]c(=O)n3C)n2CCSc2nc3ccccc3s2)CC1,12,-3,30*,0,17,0
O=C(C1=NN[C@@H]2C(=O)N(Cc3ccccc3)C(=O)[C@H]12)c1ccc([N+](=O)[O-])cc1,-2,-7,0,23*,22,3
CCN1CCCC1CNC(=O)C(=O)NC (stereo not drawn),-2,-12,-4,0,2,2
SMILES,CHRM1 antagonist,CHO-K1 Ca antag,CHRM1 agonist,CHO-K1 Ca ag,CHO-K1 Ca PAM,M1 PAM
CN1CCN(c2ccc(NC(=S)NC(=O)c3cccc4c(Br)cccc34)cc2)CC1,20,-17,-5,2,20,-12
O=C(CCl)N1CCN(S(=O)(=O)Cc2ccccc2)CC1,-13,-2,-4,0,-14,10
COc1ccc(S(=O)(=O)N2CCN(C3CCN(Cc4ccccc4)CC3)CC2)cc1,53*,-9,-6,-1,14,-20
O=C(c1ccccc1F)c1cc2c(cc1[N+](=O)[O-])OCCO2,-1,2,-12,0,2,-1
C=CCNc1ncnc2c1ncn2[C@H]1CN(CCN2CCOCC2)C[C@@H](CO)O1,-12,3,-2,0,-8,3
O=C(N1CCc2[nH]c3ccccc3c2C1)C(F)(F)F,8,8,46*,0,-13,-12
Cc1cc(C)c(C)c(S(=O)(=O)N2CCN(C(=O)c3ccccn3)CC2)c1C,-7,-10,-1,2,6,4
